Among all 38,000 compounds or so, about 1,200 (3.2%) showed an effect of 50% or more. The median lay at about -58%. Shown is part of a subset that was picked to be rich in strong results.
Tested on: Plasmodium falciparum
Assay: Calibr Malaria Delayed Death Assay SOP
Format: functional, organism-based
Set-up: scale not given: in the data most compounds retested in dose-response had high values
Details: concentration 4.99e-06 (unit not given; other assays of the set use mol/L)

| Structure (SMILES) | Percent Effect [%] |
| --- | --- |
| CC(=O)NC(CC(=O)Nc1nc(C)c(C)s1)c1ccccc1 (centres undefined) | -83.12 |
| CC(C)[C@@H]1CN(C2CCN(Cc3ccccc3)CC2)C[C@H]1NS(C)(=O)=O | 2.556 |
| Cc1nc2c(c(NC3CCN(Cc4ccccc4)CC3)n1)CCNCC2 | 78.1 |
| CS(=O)(=O)NC[C@]12COC[C@H]1CN(CC1CCC1)C2.O=C(O)C(F)(F)F | -46.78 |
| CC(=O)NCc1ccc(C(=O)N2CCCC(n3cncn3)C2)o1 (centres undefined) | -131.6 |
| Cc1noc(C)c1CN1CCO[C@H]2CN(Cc3ccc(F)cc3)C[C@H]21.O=C(O)C(F)(F)F.O=C(O)C(F)(F)F | 54.02 |
| Fc1cccc(CN2CCOCC3(CCN(C4CCOCC4)C3)C2)c1.O=C(O)C(F)(F)F.O=C(O)C(F)(F)F (centres undefined) | 77.57 |
| Cn1cc(N2CCCC(NCc3cccc4c3OCCCO4)C2)cn1 (centres undefined) | -37.41 |
| CC(C)C(=O)NC1CCN(c2cccc(OC(F)(F)F)c2)C1=O (centres undefined) | -46.04 |
| CCC(=O)N1CCc2onc(CNS(C)(=O)=O)c2C1 | -110.9 |
| COCCNC(=O)C[C@@H]1COC[C@H]2CN(C(=O)C3CCOCC3)C[C@@H]12 | -84.55 |
| CCn1nccc1CNc1[nH]cnc2nncc1-2 | -100.3 |
| CS(=O)(=O)N1CCOCC2(CCN(C(=O)c3ccncc3)CC2)C1.O=C(O)C(F)(F)F | -27.09 |
| CN(Cc1nnc(C2CC2)n1C)S(=O)(=O)Cc1ccccc1F | -39.05 |
| FC(F)(F)c1ccnc(N2CCC(c3nccn3CC3CC3)CC2)n1 | -11.94 |
| COc1cccc([C@@H]2CCN(Cc3cn(C)c4ccccc34)C[C@H]2O)c1 | 77.7 |
| O=C(CCCn1cncn1)NC1CCc2nccn2C1 (centres undefined) | -11.39 |
| N#Cc1cc(Br)ccc1NC1CCN(CC(N)=O)CC1 | 19.71 |
| Fc1ccc(CNCc2cc(Br)c3c(c2)OCO3)cc1 | -20.04 |
| CN1CCC(N(C)C[C@H]2CC[C@@H](Cc3cccc(O)c3)O2)CC1 | 56.23 |
| N#Cc1ccc(CNC2CCN(CCc3ccncc3)CC2)cc1 | 54.87 |
| COc1ccccc1C(=O)N1CCCC1c1ncc2c(n1)CCNC2.Cl (centres undefined) | -133.7 |
| Cc1nc(C2CCCNC2)cc(N(Cc2nccn2C)C2CC2)n1 (centres undefined) | 7.981 |

| Structure (SMILES) | Percent Effect [%] |
| --- | --- |
| CC(C)Oc1cccc(CN2CCC(C(C)N3CCOCC3)CC2)c1 (centres undefined) | 55.35 |
| C[C@@H]1CN(CCC(=O)NCc2ccccc2Cl)C[C@@]1(O)C1CC1 | 46.32 |
| O=C(NCCc1ccncc1)[C@H]1C[C@@H]2CCN(c3nncs3)C[C@H]2O1 | -93.92 |
| CN1CCN(c2ccccc2CNC(=O)Cc2cccc(F)c2)CC1 | 77.21 |
| COCC(Nc1nc(N(C)C)nc2c1CCNCC2)c1ccccn1 (centres undefined) | -46.74 |
| Cc1cc(N(Cc2cccnc2)C2CC2)n2nc(C(F)(F)F)nc2n1 | 22.81 |
| Cc1nc(N2CCCC2)ncc1C(=O)Nc1ccc(Br)cc1 | -75.85 |
| Cc1cc(CN(C)CC2CCCN(CCc3ccc(Cl)cc3)C2)[nH]n1 (centres undefined) | -73.95 |
| Cc1cccc(Nc2nccnc2C2CCCN(CC(=O)N(C)C)C2)n1 (centres undefined) | -114.3 |
| CC(C(=O)N1CCc2sccc2C1)N1CCC(N2CCCC2)CC1 (centres undefined) | 51.04 |
| CC(C)[C@@H]1CN(C(=O)NCc2ccco2)C[C@H]1N(C)C | -12.41 |
| CN1CCN(C(=O)N2CCCC(c3nccn3CC3CCC3)C2)CC1 (centres undefined) | -95.73 |
| Cc1ccc(CN(C)C(=O)CN2CCc3ccccc3C2)o1 | -48.11 |
| CCOCCCNC(=O)Cc1cccc(F)c1 | -98.72 |
| O=C(CNc1ccccc1Cl)Nc1cc(-n2cnnn2)ccc1F | -95.2 |
| Cc1oc(-c2cc(F)cc(F)c2)nc1CN1C[C@@H](C)NC[C@@H]1C | 59.48 |
| CCCn1ncc(CN2CCCCC2CCCOC)c1C (centres undefined) | -4.874 |
| Cc1nn(CC(=O)N2CCC3(CN(C)C(=O)O3)C2)c(=O)c2ccccc12 (centres undefined) | -0.9093 |
| Cc1ccsc1CN(CCCC(F)(F)F)Cc1ccccn1 | -90.49 |
| COc1ccc(-n2nnnc2C(C)(C)Nc2ccc(C)cc2C)cc1 | -134.7 |
| COCCN1C(=O)CC[C@@H]2[C@H]1CCN2S(=O)(=O)c1cccs1 | -44.47 |
| COCCN1CCc2ncnc(OC(C)C)c2CC1.O=C(O)C(F)(F)F | -76.73 |
| O=C(Nc1cccnc1-n1cc(Cl)cn1)C1CCCCC1 | -29.97 |

| Structure (SMILES) | Percent Effect [%] |
| --- | --- |
| N#CCCCS(=O)(=O)NC1(c2cccc(Cl)c2)CC1 | -108.7 |
| CC(NCc1ccc(F)cc1)c1ccc2[nH]c(=O)[nH]c2c1 (centres undefined) | -45.16 |
| Cc1ccccc1N1CCN(c2nc(N(C)C)nc3c2CCNC3)CC1 | 36.34 |
| C[C@@H]1CN(C(=O)c2cccc(F)c2)C[C@]12CCN(c1ccsc1)C2=O | -98.41 |
| FC1(F)CCNCC12CCN(c1cccnc1)C2.O=C(O)C(F)(F)F.O=C(O)C(F)(F)F (centres undefined) | 64.81 |
| CC(=O)Nc1nc(C2CCN(C(=O)c3ccncc3)CC2)cs1 | 10.73 |
| Nc1nc2c(c(N3CCC(CN4CCCC4=O)CC3)n1)CCNCC2 | -195.3 |
| COc1ccc(F)c(F)c1CN1CC(=O)N(c2ccccc2C)CC1C (centres undefined) | 28.54 |
| O=C(O)C(F)(F)F.c1cncc(N2CCC3(CCCN(c4ccncc4)C3)CC2)c1 | 46.04 |
| CCn1cnnc1C1CCN(C(=O)c2cc(C)c(C)s2)CC1 | -85.96 |
| CC(C)OCCN1CCN(c2ccc(Cl)cn2)CC1 | -78.08 |
| c1ccc(OCCCNCc2cccs2)nc1 | 17.97 |
| COC(=O)C(O)C1CCN(CCc2ccncc2)CC1 (centres undefined) | -64.35 |
| Cc1nc(NC(=O)c2c(-n3cnnn3)sc3c2CCC3)sc1C | -110.9 |
| CN1CC2(CCN(C(=O)C3CCC3)CC2)COc2ccccc2S1(=O)=O | -31.54 |
| O=C(c1ccccn1)N1CCN(c2cnnc(N3CCCC3)c2)CC1 | -112.9 |
| NC(=O)C1CCN(CCCNC(=O)Nc2nncs2)CC1 | -69.85 |
| CCC(=O)NC(CC)c1ccccc1C (centres undefined) | -70.92 |
| CCn1nnc2c1C(COCCN(C)C)CN(Cc1ccc(C)s1)C2.O=C(O)C(F)(F)F.O=C(O)C(F)(F)F (centres undefined) | 60.03 |
| CN(Cc1nnc(C2CCC2)o1)C(C(N)=O)c1cccc(F)c1 (centres undefined) | -103 |
| Cc1cnc(N(C)Cc2cnc3ccccc3n2)nc1N(C)C | -4.617 |
| CN(Cc1ccco1)C[C@H]1OC[C@@H]2CCN(Cc3ccncc3)C[C@@H]21.O=C(O)C(F)(F)F.O=C(O)C(F)(F)F.O=C(O)C(F)(F)F | -2.031 |
| NC(=O)NCCC(=O)NCc1cccnc1N1CCc2ccccc2C1 | -76.53 |
